Experiment [1] can be described thus: qHTS profiling of the MIPE4 collection as inhibitors of Plasmodium falciparum (3D7) proliferation (AID 743344; call rule not given here;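 further: scaled between DMSO vehicle wells and 0.29 µM artemisinin as full inhibition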). The settings on record: P. falciparum 3D7 in erythrocytes, SYBR Green DNA fluorescence, 72 h; at 28.5 µM unless noted. In a few lines: (§1)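 Erythrocytes infected with P. falciparum (0.3% parasitemia, 2.5% hematocrit) incubated with compounds 72 h at 37 C, 5% CO2. Lysis with saponin/Triton buffer containing SYBR Green I, overnight at room temperature in the dark; DNA fluorescence (485/535 nm) normalised to 0.29 uM artemisinin and DMSO.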

Experiment [2] can be described thus: qHTS profiling of the MIPE4 collection as inhibitors of Plasmodium falciparum (DD2) proliferation (AID 743345; call rule not given here). Conditions: P. falciparum Dd2 in erythrocytes, SYBR Green DNA, 72 h; at 28.5 µM unless noted. In a few lines: as §1
Experiment [3] can be described thus: qHTS profiling of the MIPE4 collection as inhibitors of Plasmodium falciparum (DD2) proliferation (Rep 2) (AID 743346; call rule not given here). The settings on record: P. falciparum Dd2 in erythrocytes, SYBR Green DNA, 72 h; at 28.5 µM unless noted. The method, boiled down:
as §1

A short description of experiment [4]: qHTS profiling of the MIPE4 collection as inhibitors of Plasmodium falciparum (HB3) proliferation (AID 743347; call rule not given here;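 further: plate controls were DMSO vehicle wells for no effect and artemisinin wells for full effect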). The settings on record: P. falciparum HB3 in erythrocytes, SYBR Green DNA, 72 h; at 28.5 µM unless noted. The method, boiled down: as §1
The nature of experiment [5]: High-throughput drug toxicity screening in the BPDCN cell line Gen2.2 (AID 1224824; call rule not given here;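 further: cells exposed to compounds for 48 h before reading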). The settings on record: Gen2.2 BPDCN cells; at 45.8 µM (top of the series) unless noted. In a few lines:
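Seed 500 exponentially growing Gen2.2 cells/well; add compounds by pin tool; incubate 48 h, 37 °C, 5% CO2; add CellTiter-Glo, 15 min RT; read luminescence. % activity vs DMSO (100%) and bortezomib (0%).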

Experiment [6] in a line: High-throughput drug toxicity screening in the BPDCN cell line Cal-1 (AID 1224825; call rule not given here). The settings on record: Cal-1 BPDCN cell viability, qHTS; at 45.8 µM (top of the series) unless noted. The method, boiled down:
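500 Cal-1 cells/well, RPMI + glutamine + 10% FBS (phenol red-free); cpd added by pin tool; 48 h, 37C, 5% CO2; CTG 15 min RT, lumi read. Normalised: DMSO 100%, bortezomib 9.2 uM 0%.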

Experiment [7] is described as follows: qHTS assay for measurement of the activity of small molecule inhibitors on Zika virus induced Caspase-3 activity in human iPSC derived neural progenitor cells (hNPCs) (AID 1224857). Further: % of control where 0% means no effect; nearly all actives have a fitted effect of over 65% in size. In a few lines: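 hNPCs seeded 350 cells/well, cultured 16–20 h; compounds added 1 h before ZIKV (2 FFU/cell), 37 C 6 h. Caspase-Glo 3/7 luminescence after 30 min RT; % inhibition from induction scaled to uninfected (0%) and infected (100%) wells.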

Experiment [8] can be described thus: qHTS assay for measurement of the activity of small molecule inhibitors on Zika virus induced Caspase-3 activity in human astrocytoma cells (AID 1224859).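 Further: plate controls were ZIKV-infected untreated cells for no effect and uninfected cells for full effect.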 In a few lines:
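Luminescence read-out (Caspase-Glo 3/7, 30 min RT) of caspase activity in SNB-19 cells infected 6 h with ZIKV, 2 FFU/cell, after 1 h compound pretreatment; % inhibition from induction normalised to uninfected (0%) and infected (100%) wells.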

Experiment [9] can be described thus: qHTS Screen of the MIPE 4.0 Collection Against Ewings Sarcoma (RDES) (AID 1259252). Further: nearly all actives have a fitted effect of over 35% in size. Further: potency means the concentration at half of the fitted maximal effect. The method, boiled down: (§2)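 After a 4 h attachment period in RPMI/5% FBS, cells were pin-dosed with test compounds; DMSO served as negative and 9.2 uM bortezomib (final) as positive control. Luminescent CellTiter-Glo signal at 48 h defined viability.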
Experiment [10] is described as follows: qHTS Screen of the MIPE 4.0 Collection Against Ewings Sarcoma (TC71) (AID 1259253). Further: nearly all actives have a fitted effect of over 40% in size. Further: potency means the concentration at half of the fitted maximal effect. In a few lines: as §2
A short description of experiment [11]: qHTS Screen of the MIPE 4.0 Collection Against Ewings Sarcoma (EW8) (AID 1259255). Further: nearly all actives have a fitted effect of over 35% in size. Further: potency means the concentration at half of the fitted maximal effect.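 On viability: 100% = DMSO-treated cells and 0% = medium-only wells without cells.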 In a few lines:
as §2

Experiment [12] in a line: qHTS profiling for inhibitors of Plasmodium falciparum (HB3) proliferation (AID 743324).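 Further: 100% = DMSO vehicle wells and 0% = artemisinin-treated control wells.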 The settings on record: Plasmodium falciparum HB3 blood-stage proliferation; at 28.7 µM (top of the series) unless noted. The method, boiled down: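 P. falciparum HB3 grown in erythrocytes (0.3% parasitemia, 2.5% hematocrit final) with compound for 72 h at 37 C, 5% CO2. Parasite DNA detected by SYBR Green after saponin/triton lysis overnight; normalized to 0.29 uM artemisinin and DMSO.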

A short description of experiment [13]: qHTS Screen of the MIPE 4.0 Collection Against Ewings Sarcoma (TC32) (AID 1259256).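 Further: 100% = DMSO-treated cells and 0% = medium-only wells without cells; nearly all actives have a fitted effect of over 45% in size.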 In a few lines:
as §2

SMILES strings stand for the structures. Results filed as inconclusive are left out. The source made the active and inactive calls. Unless noted, the call rests on the fitted dose curve; in most records, active means well fitted curve in the direction sought with a large enough effect; inconclusive means small, poorly fitted or top-dose-only effect, or another doubt; inactive means no such curve, though single readings can be large; an effect the other way counts as inactive or inconclusive.

Take `OC1CCC(Nc2ncc3nc(Nc4c(F)cc(F)cc4F)n([C@@H]4CCOC4)c3n2)CC1` (stereo partly specified): the parasite growth, % of DMSO control in experiment [1] is 38.4%. Further, the parasite growth remaining, % of DMSO control (lower = more inhibition) in experiment [2] was 84.7%. In addition, the parasite growth, % of control (lower = inhibition) in [3] is 59.6%. The compound further returned a growth, % of control in experiment [4] of 43.4%. Further, in experiment [5], the cell viability, % of control (lower = more cytotoxic) turned out to be 62.2%. In addition, in experiment [6], the viability (% of control) turned out to be 13.2%. The Potency result in experiment [7] and in experiment [8] was “inactive” throughout. Moreover, the Potency in experiment [9] was 18.7 µM (active); in [10] it was 10.5 µM (active); in experiment [11], 9.35 µM (active).

As to `CC(C)CN(C[C@H](O)[C@H](Cc1ccccc1)NC(=O)O[C@H]1CCOC1)S(=O)(=O)c1ccc(N)cc1`, in experiment [1], the parasite growth, % of DMSO control came out at 6.57%. For the same compound, the parasite growth remaining, % of DMSO control (lower = more inhibition) in experiment [2] came to 73.7%. Further, the parasite growth, % of control (lower = inhibition) in experiment [3] was 56.3%. The growth, % of control in experiment [4] turned out to be 42.8%. Further, in experiment [5], the cell viability, % of control (lower = more cytotoxic) was determined as 149%. Also, in experiment [6], the viability (% of control) came out at 97.6%. Besides, the Potency entry in experiment [7] and in experiment [8] was “inactive” in each case. For the same compound, the Potency was 16.6 µM (active) in experiment [9], 18.7 µM (active) in [10] and 18.7 µM (active) in [11].

For `CC[C@H]1OC(=O)[C@H](C)[C@@H](O[C@H]2C[C@@](C)(OC)[C@@H](O)[C@H](C)O2)[C@H](C)[C@@H](O[C@@H]2O[C@H](C)C[C@H](N(C)C)[C@H]2O)[C@](C)(O)C[C@H](C)C(=NOCOCCOC)[C@H](C)[C@@H](O)[C@]1(C)O`, the parasite growth, % of DMSO control in [1] is 53.1%. Also, the parasite growth remaining, % of DMSO control (lower = more inhibition) in experiment [2] was determined as 62.4%. Also, in experiment [3], the parasite growth, % of control (lower = inhibition) was 47.3%. In experiment [4], this compound gave a growth, % of control of 82.6%. Further, the cell viability, % of control (lower = more cytotoxic) in experiment [5] was found to be 129%. Further, in experiment [6], the viability (% of control) came out at 113%. Moreover, the Potency entry in [7], in experiment [8], in [9], in experiment [10] and in experiment [11] was “inactive” each time.

Regarding `COc1cc(CNC(=O)CCCCC=CC(C)C)ccc1O`, in experiment [5], the cell viability, % of control (lower = more cytotoxic) was 145%. In [6], the viability (% of control) turned out to be 27.5%. Also, the Potency entry in experiment [7] and in [8] was “inactive” in each case. The Potency in [9] was 5.9 µM (active); in experiment [10], 16.6 µM (active); in experiment [11], 6.62 µM (active).

On to `Cc1ccccc1C(=O)c1ccc(Nc2ccc(Br)cc2N)cc1Cl`, for which, in experiment [1], the parasite growth, % of DMSO control is 27.4%. Also, the parasite growth remaining, % of DMSO control (lower = more inhibition) in experiment [2] is 44.1%. Besides, the parasite growth, % of control (lower = inhibition) in experiment [3] came to 40%. In experiment [4], this compound had a growth, % of control of 28.4%. The cell viability, % of control (lower = more cytotoxic) in experiment [5] was found to be 182%. Also, the viability (% of control) in experiment [6] worked out at 79.6%. For the same compound, the Potency result in experiment [7] and in experiment [8] was “inactive” throughout. For the same compound, the Potency was 23.5 µM (active) in experiment [9], 16.6 µM (active) in experiment [10] and 23.5 µM (active) in [11].

With `COc1cc([C@@H]2c3cc4c(cc3[C@@H](O[C@@H]3O[C@@H]5CO[C@@H](C)O[C@@H]5[C@H](O)[C@@H]3O)[C@H]3COC(=O)[C@H]23)OCO4)cc(OC)c1O`, the remaining proliferation (% of control), lower = more inhibition in [12] worked out at 11.4% [at 9.63 µM]. Moreover, the parasite growth, % of DMSO control in [1] was found to be 10.3%. Further, in experiment [2], the parasite growth remaining, % of DMSO control (lower = more inhibition) worked out at 11%. For the same compound, the parasite growth, % of control (lower = inhibition) in [3] amounted to 140%. In experiment [4], this compound yielded a growth, % of control of 4.48%. Also, the cell viability, % of control (lower = more cytotoxic) in [5] was 57.1%. The viability (% of control) in [6] was found to be 8.03%. Also, the Potency entry in experiment [7], in [8] and in [13] was “inactive” throughout. In addition, the Potency in experiment [9] is 1.05 µM (active); in [10] it was 0.59 µM (active); in experiment [11], 0.148 µM (active).

On to `CCCCC(F)(F)[C@@]1(O)CC[C@H]2[C@H](CC(=O)[C@@H]2CCCCCCC(=O)O)O1`, for which, in [1], the parasite growth, % of DMSO control was 77.3%. Also, the parasite growth remaining, % of DMSO control (lower = more inhibition) in experiment [2] amounted to 99.5%. Also, the parasite growth, % of control (lower = inhibition) in [3] is 70.3%. Besides, in experiment [4], the growth, % of control was 83%. In addition, the cell viability, % of control (lower = more cytotoxic) in [5] turned out to be 92.5%. The viability (% of control) in experiment [6] came to 106%. The Potency result in experiment [7] and in experiment [8] was “inactive” in each case. Also, the values for the Potency in experiment [9], in [10] and in [11] were 2.64 µM (active), 2.96 µM (active) and 3.32 µM (active), respectively.

With `NC(=O)c1noc([C@H](CCCC2CCCCC2)CC(=O)NO)n1`, the parasite growth, % of DMSO control in experiment [1] was 33.9%. The parasite growth remaining, % of DMSO control (lower = more inhibition) in experiment [2] was determined as 125%. The parasite growth, % of control (lower = inhibition) in [3] amounted to 30.9%. In addition, the growth, % of control in experiment [4] is 48.3%. Moreover, in experiment [5], the cell viability, % of control (lower = more cytotoxic) turned out to be 20%. Further, in experiment [6], the viability (% of control) was determined as 7.18%. In addition, the Potency result in experiment [7] and in experiment [8] was “inactive” throughout. Moreover, the values for the Potency in experiment [9], in [10] and in [11] were 8.33 µM (active), 26.4 µM (active) and 18.7 µM (active), respectively.

(Values after PubChem BioAssay (NCATS).)
